The record followed here is PubChem BioAssay (EPA / NIEHS).

In general, AC50 refers to the midpoint of the concentration-response curve, whichever way the signal moves.

Assay [1] has as its target Cytochrome P450 2C18 (Homo sapiens) (UniProt P33260). Kind of assay: NVS_ADME_hCYP2C18: NovaScreen (NVS) CYP450-related Enzyme Activity (ADME) Assay for human CYP2C18 (AID 2283103; active = hit-call score of the fitted dose curve at least 0.9, where 1 is the maximum; inactive = score below 0.9). The method in brief: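 Cell-free recombinant human CYP2C18 with fluorogenic substrate; fluorescence intensity read 0.5 h after dosing. Single-point screen at 10 uM in duplicate, then concentration-response up to 20 uM; loss of signal fitted against acetonitrile baseline.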

Assay [2] has as its target human CYP2C9, CYP2C9 (gene 1559) (UniProt P11712). Kind of assay: NVS_ADME_hCYP2C9: NovaScreen (NVS) CYP450-related Enzyme Activity (ADME) Assay for human CYP2C9 (AID 2283108). The method in brief: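 Cell-free assay of recombinant human CYP2C9 produced in Sf9 cells, with enzyme activity read by fluorescence intensity 0.75 h after compound addition. Loss of signal versus an acetonitrile negative control indicates inhibition. Primary screen used 10 uM in duplicate; actives were retested in concentration series.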

In assay [3] the target is Cytochrome P450 3A4 (Homo sapiens) (UniProt P08684). Kind of assay: NVS_ADME_hCYP3A4: NovaScreen (NVS) CYP450-related Enzyme Activity (ADME) Assay for human CYP3A4 (AID 2283110). The method in brief:
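Cell-free assay using insect-cell-expressed human CYP3A4 with a fluorogenic substrate; fluorescence intensity was read 0.33 hour after dosing. Loss of signal relative to acetonitrile vehicle indicated inhibition. Primary single-concentration screen at 10 uM, in duplicate, then concentration series.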

Assay [4] addresses Cytochrome P450 2C19 (Homo sapiens) (UniProt P33261). Kind of assay: NVS_ADME_hCYP2C19: NovaScreen (NVS) CYP450-related Enzyme Activity (ADME) Assay for human CYP2C19 (AID 2283113).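 Note: potency for inhibition seen as loss of fluorescent signal.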 The essentials:
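Chemicals first screened in duplicate at 10 uM against recombinant human enzyme produced in insect cells; confirmed actives then run as concentration series. Fluorogenic substrate turnover read by fluorescence after 1 h, normalised to acetonitrile.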

Assay [5] deals with rat CYP2A2, Cyp2a2 (gene 24895) (UniProt P15149). Put plainly: NVS_ADME_rCYP2A2: NovaScreen (NVS) CYP450-related Enzyme Activity (ADME) Assay for rat CYP2A2 (AID 2283116). The essentials: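 Cell-free recombinant rat CYP2A2 activity with fluorogenic substrate, fluorescence read 0.2 h after dosing. Chemicals screened at 10 uM in duplicate, hits then run in concentration-response up to 20 uM; signal loss versus acetonitrile baseline.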
Sequence of rat CYP2A2, Cyp2a2 (gene 24895) (P15149 whole entry, looked up): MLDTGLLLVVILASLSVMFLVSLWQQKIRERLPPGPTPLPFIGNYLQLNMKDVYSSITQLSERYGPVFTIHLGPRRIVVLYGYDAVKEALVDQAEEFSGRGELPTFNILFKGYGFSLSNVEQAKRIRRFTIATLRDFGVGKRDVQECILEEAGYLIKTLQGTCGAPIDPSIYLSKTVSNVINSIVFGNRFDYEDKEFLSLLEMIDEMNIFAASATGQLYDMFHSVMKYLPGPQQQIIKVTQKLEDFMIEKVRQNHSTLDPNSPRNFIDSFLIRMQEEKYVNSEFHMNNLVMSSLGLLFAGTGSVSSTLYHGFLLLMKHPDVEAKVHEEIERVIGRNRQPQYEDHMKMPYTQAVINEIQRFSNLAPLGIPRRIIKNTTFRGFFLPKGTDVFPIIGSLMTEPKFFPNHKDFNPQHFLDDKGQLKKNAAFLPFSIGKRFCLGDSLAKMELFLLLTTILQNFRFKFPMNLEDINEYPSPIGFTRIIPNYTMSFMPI

For assay [6], the system named is rat CYP2B1, gene 24300. Put plainly: NVS_ADME_rCYP2B1: NovaScreen (NVS) CYP450-related Enzyme Activity (ADME) Assay for rat CYP2B1 (AID 2283117). The method in brief:
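Recombinant rat CYP2B1 with fluorogenic substrate, read at 0.75 h. Primary screen in duplicate at 10 uM; compounds meeting threshold (e.g., 30% inhibition) re-run in concentration-response up to 20 uM. Fitted against acetonitrile control.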

Assay [7] concerns the target rat CYP2C11, Cyp2c11 (gene 29277) (UniProt P08683). Kind of assay: NVS_ADME_rCYP2C11: NovaScreen (NVS) CYP450-related Enzyme Activity (ADME) Assay for rat CYP2C11 (AID 2283118). The method in brief:
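Cell-free recombinant rat enzyme with fluorescent substrate; readout 0.33 h after dosing, loss of signal versus acetonitrile control. Initial duplicate single-point at 10 uM; actives rerun in concentration series.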

For assay [8], the target named is rat CYP2C13, Cyp2c13 (gene 171521) (UniProt P20814). Kind of assay: NVS_ADME_rCYP2C13: NovaScreen (NVS) CYP450-related Enzyme Activity (ADME) Assay for rat CYP2C13 (AID 2283121). The essentials: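 Recombinant rat CYP2C13 with fluorogenic substrate, 0.75 h cell-free incubation; primary screen in duplicate at 10 uM, actives followed in concentration series. Fluorescence loss relative to acetonitrile control indicates inhibition.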
Sequence of rat CYP2C13, Cyp2c13 (gene 171521) (P20814 whole entry, looked up): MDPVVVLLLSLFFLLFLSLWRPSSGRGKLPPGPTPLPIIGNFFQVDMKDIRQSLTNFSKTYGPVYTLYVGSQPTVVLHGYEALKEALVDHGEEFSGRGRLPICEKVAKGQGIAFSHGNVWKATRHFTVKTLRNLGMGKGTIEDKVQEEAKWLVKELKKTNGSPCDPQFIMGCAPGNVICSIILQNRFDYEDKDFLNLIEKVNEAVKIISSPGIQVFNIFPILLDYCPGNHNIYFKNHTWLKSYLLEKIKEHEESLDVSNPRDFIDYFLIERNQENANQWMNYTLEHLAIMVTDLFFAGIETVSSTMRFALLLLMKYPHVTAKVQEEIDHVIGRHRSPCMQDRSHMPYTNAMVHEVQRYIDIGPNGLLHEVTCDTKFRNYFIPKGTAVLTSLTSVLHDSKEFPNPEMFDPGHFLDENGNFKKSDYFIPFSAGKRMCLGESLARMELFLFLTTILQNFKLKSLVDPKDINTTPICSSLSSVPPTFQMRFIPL

Assay [9] concerns the target rat CYP2D1, Cyp2d1 (gene 266684) (UniProt P10633). Kind of assay: NVS_ADME_rCYP2D1: NovaScreen (NVS) CYP450-related Enzyme Activity (ADME) Assay for rat CYP2D1 (AID 2283122). The method in brief: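 Cell-free fluorescence enzyme-activity assay on extracted rat CYP2D1 protein, read 0.75 h after dosing. Primary screen in duplicate at 10 uM; qualifying chemicals then run in concentration-response to 20 uM max, loss-of-signal versus acetonitrile baseline.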

Assay [10] has as its target rat CYP2D2, Cyp2d26 (gene 25053) (UniProt P10634). Put plainly: NVS_ADME_rCYP2D2: NovaScreen (NVS) CYP450-related Enzyme Activity (ADME) Assay for rat CYP2D2 (AID 2283124). The essentials: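 Recombinant rat CYP2D2 in a cell-free fluorogenic activity assay, fluorescence read 0.75 h after dosing. Primary screen in duplicate at 10 uM; actives re-run singly in concentration-response to 20 uM, relative to acetonitrile.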

Assay [11] concerns rat CYP3A1, gene 25642. Kind of assay: NVS_ADME_rCYP3A1: NovaScreen (NVS) CYP450-related Enzyme Activity (ADME) Assay for rat CYP3A1 (AID 2283126). The essentials: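 Cell-free recombinant CYP assay with fluorescent substrate, read 0.5 h after dosing. Screened at 10 uM in duplicate, hits at up to 20 uM in concentration-response; loss of signal versus acetonitrile baseline.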
In assay [12] the target is human CYP1A2, CYP1A2 (gene 1544) (UniProt P05177). Put plainly: NVS_ADME_hCYP1A2: NovaScreen (NVS) CYP450-related Enzyme Activity (ADME) Assay for human CYP1A2 (AID 2283102).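 Note: potency for inhibition since loss of fluorescence marks reduced CYP1A2 activity.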 The method in brief:
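Compounds were tested at 10 uM in duplicate against recombinant CYP1A2 produced in insect cells. Enzyme activity was measured by fluorescence 0.5 h after dosing, with loss of signal versus acetonitrile control. Active compounds were re-tested in concentration series.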

Assay [13] addresses rat CYP2A1, Cyp2a1 (gene 24894) (UniProt P11711). Kind of assay: NVS_ADME_rCYP2A1: NovaScreen (NVS) CYP450-related Enzyme Activity (ADME) Assay for rat CYP2A1 (AID 2283114; active = hit-call score of the fitted dose curve at least 0.9, where 1 is the maximum; inactive = score below 0.9). The essentials:
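Recombinant rat CYP2A1, cell-free, fluorogenic substrate turnover read by fluorescence intensity 0.75 h after dosing. Primary screen at 10 uM in duplicate; actives rerun as concentration-response up to 20 uM; loss of signal versus acetonitrile control.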

Assay [14] concerns the target human CYP2B6, CYP2B6 (gene 1555) (UniProt P20813). Put plainly: NVS_ADME_hCYP2B6: NovaScreen (NVS) CYP450-related Enzyme Activity (ADME) Assay for human CYP2B6 (AID 2283101). The method in brief:
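Fluorescence-based enzyme activity of recombinant human CYP2B6, measured 1 h post-dose against acetonitrile vehicle baseline. Screened at a single concentration of 10 uM in duplicate before concentration-response follow-up.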

Assay [15] has as its target human CYP4F12, CYP4F12 (gene 66002) (UniProt Q9HCS2). Kind of assay: NVS_ADME_hCYP4F12: NovaScreen (NVS) CYP450-related Enzyme Activity (ADME) Assay for human CYP4F12 (AID 2283111). The method in brief:
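Cell-free fluorescence assay of recombinant human CYP4F12 activity on a specific substrate, read 0.5 h after dosing. Primary screen in duplicate at 10 uM, then concentration series for actives; loss of signal fitted against acetonitrile negative control.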

The target in assay [16] is rat CYP2C12, Cyp2c12 (gene 25011) (UniProt P11510). Kind of assay: NVS_ADME_rCYP2C12: NovaScreen (NVS) CYP450-related Enzyme Activity (ADME) Assay for rat CYP2C12 (AID 2283119). The essentials:
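Cell-free recombinant rat CYP2C12 activity read by fluorescence 0.5 h after dosing; loss of signal versus acetonitrile control. Primary screen in duplicate at 10 uM; actives then run in concentration-response format.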

For assay [17], the target named is human CYP2C8, CYP2C8 (gene 1558) (UniProt P10632). Put plainly: NVS_ADME_hCYP2C8: NovaScreen (NVS) CYP450-related Enzyme Activity (ADME) Assay for human CYP2C8 (AID 2283104; active = hit-call score of the fitted dose curve at least 0.9, where 1 is the maximum; inactive = score below 0.9). The essentials:
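Recombinant human CYP2C8 with fluorogenic substrate, 0.5 h, fluorescence intensity; signal loss fitted versus acetonitrile. Screened in duplicate at 10 uM, then actives run in concentration-response up to 20 uM.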

The target in assay [18] is human CYP2J2, CYP2J2 (gene 1573) (UniProt P51589). Kind of assay: NVS_ADME_hCYP2J2: NovaScreen (NVS) CYP450-related Enzyme Activity (ADME) Assay for human CYP2J2 (AID 2283106). The essentials: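 Cell-free assay of recombinant CYP2J2 with a fluorogenic substrate, read 1 h after dosing; loss of signal versus acetonitrile. Primary screen at 10 uM in duplicate, then concentration-response up to 20 uM for chemicals passing threshold (e.g., 30% inhibition).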

Assay [19] concerns the target human CYP2D6, CYP2D6 (gene 1565) (UniProt P10635). Kind of assay: NVS_ADME_hCYP2D6: NovaScreen (NVS) CYP450-related Enzyme Activity (ADME) Assay for human CYP2D6 (AID 2283107). The essentials:
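Compounds were first tested in duplicate at 10 uM against recombinant enzyme produced in insect cells, with substrate turnover measured by fluorescence after 1 hour. Decreased signal, referenced to acetonitrile vehicle, was taken as reduced enzyme activity. Active chemicals went on to concentration-response testing.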

In assay [20] the target is rat CYP1A2, Cyp1a2 (gene 24297) (UniProt P04799). Put plainly: NVS_ADME_rCYP1A2: NovaScreen (NVS) CYP450-related Enzyme Activity (ADME) Assay for rat CYP1A2 (AID 2283115). The method in brief: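 Cell-free recombinant rat enzyme with fluorogenic substrate, read by fluorescence intensity 1 hour after dosing. Loss of signal versus acetonitrile negative control; primary screen at 10 uM in duplicate, actives followed in concentration series.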

Several values for one entry are separate records, joined by “and”; a condition that tells them apart may be missing. Equal values may be shown once. Inconclusive results are not listed. Activity calls are given as the source filed them. Rule for the calls, unless noted: active = hit-call score of the fitted dose curve at least 0.9, where 1 is the maximum; inconclusive = response in the unintended direction; inactive = score below 0.9.

Sequence of human CYP1A2, CYP1A2 (gene 1544) (P05177 whole entry, looked up): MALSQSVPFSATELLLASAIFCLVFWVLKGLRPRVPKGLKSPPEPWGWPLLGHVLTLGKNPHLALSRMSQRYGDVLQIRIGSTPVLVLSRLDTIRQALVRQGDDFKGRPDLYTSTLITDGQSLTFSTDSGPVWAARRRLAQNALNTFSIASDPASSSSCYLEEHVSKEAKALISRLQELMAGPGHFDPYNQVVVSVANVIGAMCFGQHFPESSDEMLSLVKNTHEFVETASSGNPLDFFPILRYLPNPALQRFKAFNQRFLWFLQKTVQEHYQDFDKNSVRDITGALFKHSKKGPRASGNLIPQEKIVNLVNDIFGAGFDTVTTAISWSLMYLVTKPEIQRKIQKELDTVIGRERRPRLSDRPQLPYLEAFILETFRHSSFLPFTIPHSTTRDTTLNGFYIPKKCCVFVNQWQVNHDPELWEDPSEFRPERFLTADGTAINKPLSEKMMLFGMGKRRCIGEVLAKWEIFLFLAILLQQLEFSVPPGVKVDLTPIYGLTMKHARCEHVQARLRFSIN
Sequence of Cytochrome P450 2C18 (Homo sapiens) (P33260 whole entry, looked up): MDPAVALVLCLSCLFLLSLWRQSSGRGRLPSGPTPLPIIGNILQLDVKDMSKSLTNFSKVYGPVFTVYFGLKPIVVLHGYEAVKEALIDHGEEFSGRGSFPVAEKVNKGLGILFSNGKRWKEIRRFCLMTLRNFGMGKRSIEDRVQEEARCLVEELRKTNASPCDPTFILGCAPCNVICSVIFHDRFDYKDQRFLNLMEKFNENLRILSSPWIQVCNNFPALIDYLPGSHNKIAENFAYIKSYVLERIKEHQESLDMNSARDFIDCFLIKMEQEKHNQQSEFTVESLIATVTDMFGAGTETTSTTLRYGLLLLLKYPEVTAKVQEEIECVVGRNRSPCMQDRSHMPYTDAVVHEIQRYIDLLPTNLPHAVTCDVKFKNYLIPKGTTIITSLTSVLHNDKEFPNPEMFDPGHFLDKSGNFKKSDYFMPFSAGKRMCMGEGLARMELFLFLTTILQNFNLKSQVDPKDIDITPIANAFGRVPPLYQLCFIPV
Sequence of human CYP2B6, CYP2B6 (gene 1555) (P20813 whole entry, looked up): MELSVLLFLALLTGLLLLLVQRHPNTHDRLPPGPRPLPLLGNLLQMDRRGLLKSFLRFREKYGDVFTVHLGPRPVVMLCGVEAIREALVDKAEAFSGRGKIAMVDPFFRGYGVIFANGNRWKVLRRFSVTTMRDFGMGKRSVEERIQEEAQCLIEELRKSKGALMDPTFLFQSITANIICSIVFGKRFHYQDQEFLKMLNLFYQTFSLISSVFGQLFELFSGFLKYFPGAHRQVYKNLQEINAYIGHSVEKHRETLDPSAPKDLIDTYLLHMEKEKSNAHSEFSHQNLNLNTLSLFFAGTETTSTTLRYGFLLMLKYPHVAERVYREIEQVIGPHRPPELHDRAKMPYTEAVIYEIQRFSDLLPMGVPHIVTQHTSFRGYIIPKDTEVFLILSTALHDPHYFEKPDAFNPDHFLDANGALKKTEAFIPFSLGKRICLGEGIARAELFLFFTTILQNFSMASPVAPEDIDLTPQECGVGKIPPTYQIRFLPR
Sequence of rat CYP2A1, Cyp2a1 (gene 24894) (P11711 whole entry, looked up): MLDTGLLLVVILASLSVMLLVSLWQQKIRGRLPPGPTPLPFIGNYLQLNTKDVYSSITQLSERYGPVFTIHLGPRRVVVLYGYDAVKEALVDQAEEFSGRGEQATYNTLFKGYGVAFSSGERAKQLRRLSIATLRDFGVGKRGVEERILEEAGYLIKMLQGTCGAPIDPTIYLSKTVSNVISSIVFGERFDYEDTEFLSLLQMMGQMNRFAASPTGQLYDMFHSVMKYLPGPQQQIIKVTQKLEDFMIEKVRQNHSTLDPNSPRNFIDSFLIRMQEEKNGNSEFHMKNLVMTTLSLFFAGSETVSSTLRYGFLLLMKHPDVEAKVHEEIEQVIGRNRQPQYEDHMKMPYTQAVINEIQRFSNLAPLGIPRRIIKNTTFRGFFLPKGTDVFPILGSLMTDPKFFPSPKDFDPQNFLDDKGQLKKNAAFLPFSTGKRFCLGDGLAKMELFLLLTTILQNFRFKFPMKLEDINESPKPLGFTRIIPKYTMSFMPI
Sequence of rat CYP2D2, Cyp2d26 (gene 25053) (P10634 whole entry, looked up): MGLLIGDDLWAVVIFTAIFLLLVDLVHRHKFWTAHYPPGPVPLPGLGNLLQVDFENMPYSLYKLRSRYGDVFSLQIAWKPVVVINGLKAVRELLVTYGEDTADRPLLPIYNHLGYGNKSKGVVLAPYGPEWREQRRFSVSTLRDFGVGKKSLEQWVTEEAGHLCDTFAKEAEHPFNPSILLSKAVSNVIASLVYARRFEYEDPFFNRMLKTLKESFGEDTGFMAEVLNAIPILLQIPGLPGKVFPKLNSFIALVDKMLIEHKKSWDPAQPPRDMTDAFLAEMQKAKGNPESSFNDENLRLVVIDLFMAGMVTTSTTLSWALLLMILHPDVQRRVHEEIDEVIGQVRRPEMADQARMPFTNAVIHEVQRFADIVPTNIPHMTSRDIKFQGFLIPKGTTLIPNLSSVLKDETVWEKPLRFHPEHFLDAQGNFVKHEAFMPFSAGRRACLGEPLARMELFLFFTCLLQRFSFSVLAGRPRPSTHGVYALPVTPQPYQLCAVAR
Sequence of rat CYP2C11, Cyp2c11 (gene 29277) (P08683 whole entry, looked up): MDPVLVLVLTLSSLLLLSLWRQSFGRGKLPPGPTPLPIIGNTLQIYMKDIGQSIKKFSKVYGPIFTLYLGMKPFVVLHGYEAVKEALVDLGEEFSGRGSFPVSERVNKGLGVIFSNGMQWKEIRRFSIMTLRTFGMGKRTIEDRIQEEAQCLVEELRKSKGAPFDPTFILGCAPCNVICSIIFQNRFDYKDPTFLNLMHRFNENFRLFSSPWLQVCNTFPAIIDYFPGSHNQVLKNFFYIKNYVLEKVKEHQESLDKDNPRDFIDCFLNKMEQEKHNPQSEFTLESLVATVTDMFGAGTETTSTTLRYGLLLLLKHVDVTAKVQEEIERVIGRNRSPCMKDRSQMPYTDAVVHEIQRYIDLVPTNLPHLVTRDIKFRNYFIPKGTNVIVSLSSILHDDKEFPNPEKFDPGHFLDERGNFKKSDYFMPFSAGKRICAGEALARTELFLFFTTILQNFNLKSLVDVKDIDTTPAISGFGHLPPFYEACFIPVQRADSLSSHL
Sequence of human CYP2C9, CYP2C9 (gene 1559) (P11712 whole entry, looked up): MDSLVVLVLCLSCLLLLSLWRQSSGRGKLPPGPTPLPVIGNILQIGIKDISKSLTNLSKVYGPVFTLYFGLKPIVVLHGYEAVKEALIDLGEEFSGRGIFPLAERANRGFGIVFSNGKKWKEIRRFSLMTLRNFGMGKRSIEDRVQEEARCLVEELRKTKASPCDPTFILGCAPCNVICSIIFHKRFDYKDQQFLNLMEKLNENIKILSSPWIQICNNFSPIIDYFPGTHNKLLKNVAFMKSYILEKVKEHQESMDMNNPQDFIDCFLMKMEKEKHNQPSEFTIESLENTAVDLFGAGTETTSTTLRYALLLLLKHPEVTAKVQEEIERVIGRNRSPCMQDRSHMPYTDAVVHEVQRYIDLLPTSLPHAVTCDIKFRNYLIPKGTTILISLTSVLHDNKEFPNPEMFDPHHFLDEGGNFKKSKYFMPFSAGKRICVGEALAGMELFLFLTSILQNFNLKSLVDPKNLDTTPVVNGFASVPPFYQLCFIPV
Sequence of rat CYP2D1, Cyp2d1 (gene 266684) (P10633 whole entry, looked up): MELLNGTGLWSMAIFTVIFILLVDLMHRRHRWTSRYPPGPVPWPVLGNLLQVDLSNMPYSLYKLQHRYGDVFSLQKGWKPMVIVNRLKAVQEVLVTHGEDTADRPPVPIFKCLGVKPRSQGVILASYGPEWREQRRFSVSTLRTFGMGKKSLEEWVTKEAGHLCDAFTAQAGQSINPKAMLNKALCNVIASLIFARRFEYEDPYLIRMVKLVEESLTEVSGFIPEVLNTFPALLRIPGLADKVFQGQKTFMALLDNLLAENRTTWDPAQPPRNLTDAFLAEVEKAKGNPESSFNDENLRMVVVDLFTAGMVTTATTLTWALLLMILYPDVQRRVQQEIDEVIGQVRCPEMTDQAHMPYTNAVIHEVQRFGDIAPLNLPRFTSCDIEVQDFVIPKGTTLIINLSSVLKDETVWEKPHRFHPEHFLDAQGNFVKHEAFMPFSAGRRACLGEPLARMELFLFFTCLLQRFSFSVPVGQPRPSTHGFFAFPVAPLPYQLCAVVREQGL

Turning to `CC(C)(C)C(=O)C(Oc1ccc(Cl)cc1)n1cncn1` (stereo not drawn), the AC50 was 8.28 µM (active) in assay [1]; 6.98 µM (active) and 4.65 µM (active) in assay [2]; 5.81 µM (active) in assay [3]; 1.32 µM (active) in assay [4]; 32 nM (active) and 40.6 nM (active) in assay [5]; 549 nM (active) and 1.69 µM (active) in assay [6]. Besides, the half-maximal activity concentration (AC50) in [7] is 4.29 µM (active); in [8], 0.246 µM (active); in [9], 6.43 µM (active); in assay [10], 5.33 µM (active) and 5.52 µM (active); in assay [11] it was 8.49 µM (active).
For the molecule `CC(C)Oc1cccc(NC(=O)c2ccccc2C(F)(F)F)c1`, the AC50 in assay [12] was 6.37 µM (active); in assay [1], 2.66 µM (active); in assay [2], 3.19 µM (active); in [4], 4.9 µM (active). Also, in assay [13], the molecule was called inactive.
For `CCN(CC)c1nc(C)cc(OP(=S)(OC)OC)n1`, the half-maximal activity concentration (AC50) in [14] is 4.4 µM (active); in assay [12] it was 1.41 µM (active); in [2], 7.09 µM (active); in [4] it was 0.773 µM (active).
With `CC(C)N1C(=O)N(c2ccccc2)CSC1=NC(C)(C)C`, the AC50 in assay [1] is 8.79 µM (active); in [7], 3.97 µM (active); in assay [11], 5.84 µM (active).
For the molecule `CCCCC(O)(Cn1cncn1)c1ccc(Cl)cc1Cl` (stereo not drawn), the AC50 in [14] is 1.07 µM (active); in assay [1] it was 1.59 µM (active); in [2] it was 0.554 µM (active); in assay [15], 2.52 µM (active); in assay [4], 0.426 µM (active); in [13], 1.3 µM (active). Further, the AC50 in [5] was 12.6 nM (active); in assay [6], 54.7 nM (active); in assay [7], 1.85 µM (active); in assay [16], 1.58 µM (active); in assay [8], 0.655 µM (active); in assay [9] it was 0.951 µM (active). Besides, the AC50 in assay [10] was 4.09 µM (active); in [11] it was 0.995 µM (active).
For the molecule `COP(=S)(OC)Oc1ccc([N+](=O)[O-])c(C)c1`, the AC50 was 1.3 µM (active) in [14]; 0.516 µM (active) in [12]; 2.31 µM (active) in assay [1]; 0.612 µM (active) in [18]; 4.59 µM (active) in assay [19]; 0.168 µM (active) in assay [4]. Moreover, the AC50 is 3.84 µM (active) in [13]; 1170 nM (active) in assay [6]; 0.392 µM (active) in [7]; 8.05 µM (active) in assay [16]; 10 µM (active) in assay [8]; 5.28 µM (active) in assay [10]. In assay [11], the half-maximal activity concentration (AC50) is 8.22 µM (active). In addition, the outcome in assay [17] and in assay [20] was inactive.
`CNC(=O)Oc1cccc2ccccc12`: the AC50 in assay [12] was 5.35 µM (active).
With `CCOc1cc(C(C)(C)C)ccc1C1COC(c2c(F)cccc2F)=N1` (stereo not drawn), in assay [1], the call was inactive. Further, the concentration at half-maximal activity (AC50) is 7.62 µM (active) in [4], 1150 nM (active) in assay [5], 10 µM (active) in assay [7] and 0.55 µM (active) in assay [10].
